# Values joined by “and” are separate entries in the source; they are usually repeats but may differ in a detail not shown here. Equal entries are not always repeated. Inconclusive results are not listed. A number with no mark means an inactive call. Active and inactive are the calls of the source. Calls come from the whole dose curve; as a rule, active = well fitted inhibition curve with a large enough effect in the repeat runs; inconclusive = weak or mixed curves; inactive = no such curve, though single readings can be large or run the other way.
# Biological target: Cytochrome P450 2C9 (Homo sapiens) (UniProt P11712)
# Assay: Cytochrome P450 Family 2 Subfamily C Member 9 (CYP2C9) small molecule antagonists: luciferase reporter qHTS assay (AID 1671198); note: nearly all actives have a fitted effect of over 50% in size
# Conditions: P450-Glo CYP2C9 enzyme assay, luciferin luminescence; series mostly up to 115 µM; activity change, negative = inhibition: at the top concentration
# Text: U.S. Tox21 Program National Center for Advancing Translational Sciences [NCATS] U.S. Environmental Protection Agency [EPA] National Institutes of Environmental Health Sciences [NIEHS] National Toxicology Program [NTP] U.S. Food and Drug Administration [FDA] Tox21 Assay Overview: Cytochrome P450 (CYP) enzymes are membrane-bound hemeproteins that play a key role in metabolism of drugs and xenobiotics. Evaluation of the effect of chemicals on CYP isozymes is useful to minimize the adverse drug reactions and toxicities in drug development process. Tox21 chemicals were tested for their effect on CYP enzyme activities by using P450-Glo (TM) screening systems (Promega Corporation, Madison, WI). These systems provide a luminescent method containing proluciferin substrates and are converted to luciferin products by CYP isozymes. The luciferin products formed are detected with a luciferin detection reagent, and the amount of light produced is proportional to CYP activity. P450-Glo (TM) CYP2C9 screening system (Catalog. No. V9790) was used to detect the compounds that interfere in CYP2C9 activity.
# Tox21 Assay Protocol Summary: Two ul of enzyme-substrate mix was dispensed into medium binding white/solid 1536-well plates (Greiner Bio-One North America Inc., Monroe, NC) using a BioRaptr Flying Reagent Dispenser (FRD, Beckman Coulter, Brea, CA). […] The assay plates were incubated at room temperature for 10 min. Then 2 ul of NADPH regeneration solution was added to each well of the assay plates using an FRD and incubated at 37C for 1 h. The reaction was stopped by adding 4 ul of detection reagent using an FRD and after 20 min incubation at room temperature the luminescence signal was measured using a ViewLux plate reader (Perkin Elmer, Shelton, CT). Data were expressed as relative luminescence units.
# % is set by controls: 0 for no effect and ±100 for the full control effect; potency is the fitted concentration of half-maximal effect.
# Cytochrome P450 2C9 (Homo sapiens), sequence (P11712 whole entry, looked up): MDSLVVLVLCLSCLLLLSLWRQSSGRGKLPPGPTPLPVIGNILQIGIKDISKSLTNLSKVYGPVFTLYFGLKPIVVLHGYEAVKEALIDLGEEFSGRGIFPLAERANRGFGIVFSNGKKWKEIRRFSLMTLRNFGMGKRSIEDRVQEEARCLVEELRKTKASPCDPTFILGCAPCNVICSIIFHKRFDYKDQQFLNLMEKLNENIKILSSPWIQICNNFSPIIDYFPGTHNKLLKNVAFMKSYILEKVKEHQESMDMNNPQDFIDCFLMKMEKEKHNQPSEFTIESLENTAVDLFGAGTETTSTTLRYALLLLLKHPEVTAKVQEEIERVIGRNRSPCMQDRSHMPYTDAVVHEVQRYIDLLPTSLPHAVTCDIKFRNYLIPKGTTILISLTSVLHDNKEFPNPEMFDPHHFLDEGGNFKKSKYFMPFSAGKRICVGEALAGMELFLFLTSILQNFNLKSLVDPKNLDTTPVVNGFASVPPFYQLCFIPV
SMILES,Potency,"activity change, negative = inhibition"
CC/C(=N\OC/C=C/Cl)C1=C(O)CC(C2CCOCC2)CC1=O (stereo not given),31.7 µM (active),
N#Cc1cc(I)c(O)c(I)c1,22.4 µM (active),
Cc1c(F)c(F)c(COC(=O)C2C(/C=C(\Cl)C(F)(F)F)C2(C)C)c(F)c1F (stereo not given),22.4 µM (active),
CCO[C@H]1O[C@@H]2OC3(C)CC[C@H]4[C@H](C)CC[C@@H]([C@H]1C)[C@@]24OO3,11 µM (active),
CCOC(=O)COc1cc(-c2nn(C)c(OC(F)F)c2Cl)c(F)cc1Cl,6.33 µM (active),
c1ccc(C2CC2)c(OCC2=NCCN2)c1,,4.47% [at 53 µM]
Cc1ccccc1CCl,,-0.721%
COC(=O)C(Cl)C(=O)OC,,-1.08% [at 53 µM]
Sc1ccccc1Cl,,-20.3% [at 53 µM]
N#CCc1ccccc1,,-1.21%
O=C(O)C(F)(F)C(F)(F)C(F)(F)C(F)(F)C(F)(F)C(F)(F)C(F)(F)C(F)(F)C(F)(F)F,2.83 µM (active),
CC(C)=CCOc1c2occc2cc2ccc(=O)oc12,0.617 µM (active),
COP(=S)(Oc1cc(Cl)c(Br)cc1Cl)c1ccccc1 (stereo not given),0.796 µM (active),
O=C(O)C(F)(F)C(F)(F)C(F)(F)C(F)(F)C(F)(F)C(F)(F)C(F)(F)C(F)(F)C(F)(F)C(F)(F)F,5.34 µM (active),
CCOP(O)OCC,,-6.12%
O=[N+]([O-])c1ccccc1CCl,,-17.1%
C=C(C#N)CCC#N,,1.23%
CC(O)(CS(=O)(=O)c1ccc(F)cc1)C(=O)Nc1ccc(C#N)c(C(F)(F)F)c1 (stereo not given),13.1 µM (active),
O=NN1CCCCCC1,,-12.7%
Cc1cc(=O)[nH]o1,110 µM (active),

SMILES,Potency,"activity change, negative = inhibition"
ClCCCCBr,,3.16%
O=C(O)COc1ccc(Cl)cc1,,-8.96%
CC(=O)c1cc2c(cc1C)C(C)(C)C(C)CC2(C)C (stereo not given),35.6 µM (active),
N#Cc1ccc(Cl)cc1,,-13%
CCCCOC(=O)c1ccccc1C(=O)OCc1ccccc1,8.92 µM (active) and 10 µM (active),
C[C@H]1CNCCc2ccc(Cl)cc21,,8.02% [at 53 µM]
O=C(C(Cl)(Cl)Cl)C(Cl)(Cl)Cl,,-17.9%
C=CC(=O)OCC(C)C,,3.7%
COP(=S)(OC)Oc1ccc([N+](=O)[O-])cc1Cl,20 µM (active),
O=[N+]([O-])c1ccc(F)c([N+](=O)[O-])c1,32 µM (active),
CCCC(=O)Cl,,-15.2%
BrCC(Br)C1CCC(Br)C(Br)C1 (stereo not given),31.6 µM (active),
CCN(C)N=O,,0.0803%
CCCCCCCCCCOC(=O)c1ccccc1C(=O)OCCCCCCCCCC,,-12%
CCOP(=S)(OCC)SCSCC,35.6 µM (active),
CC(c1ccc(O)cc1)(c1ccc(O)cc1)c1ccc(O)cc1,10 µM (active),
S=C=NCc1ccccc1,36 µM (active),
C=CC(=O)OCC(C)O (stereo not given),,3.39%
CCOP(=O)(OCC)SCCSCC,,-17.3%
Cc1ccc2ccccc2c1,,-0.63%
